# Screening data: PubChem BioAssay, National Center for Advancing Translational Sciences (NCATS)
# A selection: hits, their analogues and other compounds. The true share with any hit is near 21%.
# CHX counter: counter-screen for Shiga toxin inhibitors: cycloheximide protein synthesis inhibition. cell reporter, cycloheximide protein synthesis inhibition counterscreen. max response, %. AID 2314. 300,000 compounds, 12% hits; in the data active means max response mostly above about 13%, no sharp cut-off; inactive means mostly below about 14%; further: read at 38.3 µM for the half of the compounds with a filed dose
# Shiga inhibitor: Shiga toxin inhibition; Vero cells, Shiga toxin protein synthesis inhibition reporter; inhibition, % at 38.7 µM; 290,000 compounds, 9.2% hits; in the data active means inhibition mostly above about 28%, no sharp cut-off; inactive means mostly below about 43%
# Pf growth 48h: inhibits P. falciparum growth in the first generation, 48 h; Potency, µM (top dose mostly 28.7 µM), most hits filed as inhibitors; P. falciparum luciferase growth in erythrocytes, 48 h; 310,000 compounds, 5.9% hits; AID 504832
#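 Growth was read as firefly luciferase luminescence after a 48 h, 37 C, 5% CO2 exposure of compounds to reporter-bearing P. falciparum cultures (0.1% parasitemia, 2% hematocrit final) in Albumax-supplemented RPMI 1640.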
# Pf growth 96h: P. falciparum growth inhibition at 96 hours | Potency, µM (top dose mostly 28.7 µM), actives largely listed as inhibitors | 320,000 compounds, 6.9% hits | AID 504834 | P. falciparum luciferase reporter growth, 96 h
#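 Infected RBCs, 2% Hct / 0.05% parasitemia final; luciferase-reporter P. falciparum; cpd 96 h, 37 C, 5% CO2; luciferase detection reagent; luminescence.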
# NS1 inh: influenza NS1 inhibition | Potency, µM (series often up to 46.1 µM) | 270,000 compounds, 0.4% hits | AID 2326; calls by dose curve; further: actives are rising curves; nearly all actives have a fitted effect of over 50% in size
#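 Growth recovery, yeast-based: influenza A NS1 expressed in S. cerevisiae causes slow growth, and suppressors are detected by OD600. The parent strain without NS1 is used as positive control.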
# FBPA Giardia inh: inhibitors of Giardia lamblia fructose-1,6-bisphosphate aldolase; 290,000 compounds, 0.71% hits; purified Giardia FBPA; Potency, µM (series often up to 59.6 µM), most hits filed as inhibitors; AID 2451; further: nearly all actives have a fitted effect of over 55% in size
# Target sequence (A8B2U2 whole entry, looked up): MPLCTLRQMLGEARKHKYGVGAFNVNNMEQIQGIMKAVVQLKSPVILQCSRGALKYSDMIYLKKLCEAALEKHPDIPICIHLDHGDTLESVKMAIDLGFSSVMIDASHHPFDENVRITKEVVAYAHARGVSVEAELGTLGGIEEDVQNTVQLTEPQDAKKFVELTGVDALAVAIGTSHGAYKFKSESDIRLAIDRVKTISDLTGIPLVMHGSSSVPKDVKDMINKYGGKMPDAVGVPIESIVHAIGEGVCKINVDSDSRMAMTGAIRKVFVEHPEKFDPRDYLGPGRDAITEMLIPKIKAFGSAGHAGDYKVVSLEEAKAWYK
#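 40 nM FBPA preincubated 10 min at RT with compound (up to 57.5 uM final), then substrate plus GAPDH/TPI/NAD/arsenate coupling and diaphorase/resazurin added. Fluorescence read after 20 min at RT, 525/598 nm.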
# Hits are given with their value; 0 = inactive; ? = inconclusive; - = no result shown; + = active, no number; [ ] = another dose, or the depositor's remark. Unless noted, the call rests on the fitted dose curve; in most records, active means well fitted curve in the direction sought with a large enough effect; inconclusive means small, poorly fitted or top-dose-only effect, or another doubt; inactive means no such curve, though single readings can be large; an effect the other way counts as inactive or inconclusive.
SMILES,CHX counter,Shiga inhibitor,Pf growth 48h,Pf growth 96h,NS1 inh,FBPA Giardia inh
Cc1cccc(C2=NN(c3ccccc3)[C@H](CO)[C@H]2C)c1,0,+,-,-,-,0
CSc1cccc(NC(=O)c2[nH]c(C)c(C(C)=O)c2C)c1,43.9,93.5,0,?,0,0
O=S(=O)(Nc1cccc2cccnc12)C1CC1,0,0,-,-,-,-
CN(C)CCC#CC1(O)c2ccccc2-c2ccccc21,0,0,0,0,0,0
CCOc1ccccc1CN1CCNC(=O)C1CC(=O)NCCN1CCOC1=O (configuration not stated),0,0,0,0,0,0
Cc1ccc(Nc2nc3nonc3[nH]c2=O)cc1,27,58,?,0,0,0
Cc1[nH]nc(Nc2ccc(Br)cc2)c1[N+](=O)[O-],56.4,112.4,0,0,0,0
CCCc1cc(=O)n2[nH]c(NCc3c(Cl)cccc3Cl)nc2n1,0,0,0,-,0,0
O=c1c2ccccc2oc2cc(-c3ccc(CN4CCOCC4)cc3)ccc12,-,-,0,0,-,-
Cc1cc(C)n(C(C)CNS(=O)(=O)c2ccc(C)c(C)c2)n1 (configuration not stated),0,0,0,0,0,0
O=c1[nH]c(C2CCN(S(=O)(=O)c3ccc([N+](=O)[O-])cc3)CC2)nc2c1nnn2Cc1ccccc1,0,0,5.2µM,0.15µM,0,-
CCn1c(SCC(=O)Nc2nc(-c3ccc(C)cc3)cs2)nnc1-c1ccccc1,0,0,-,-,0,0
COc1ccc2oc(-c3ccc(NC(=O)c4ccc(N5CCOCC5)c([N+](=O)[O-])c4)cc3)nc2c1,0,0,2.3µM,?,0,0
O=C(CCS(=O)(=O)c1ccccc1)N1CCN(c2ccccc2F)CC1,35.0,109.5,0,0,0,-
CCOC(=O)c1ccc(N/C=C\C(=O)c2cccc(OC)c2)cc1,48,95,0,0,0,0
COc1cccc(CNc2ccc3nc(-c4ccc(N)cc4)c(OC)n3n2)c1,-,-,-,-,-,0
Cc1cc(C)c(C2=CC(=O)C[C@H](c3ccc4c(c3)OCO4)C2)c(C)c1,-,-,0,?,-,-
Cc1onc(-c2cccc(Cl)c2Cl)c1C(=O)O/N=C(\N)c1ccc([N+](=O)[O-])o1,9.1,0,?,10µM,0,0
NC(=O)c1c(N)sc2c1CCCCC2,0,0,0,?,0,?
CC(=O)c1cccc(NC(=O)Nc2ccc3c(c2)CCC3)c1,35.2,40.7,0,0,0,-
Cc1ccc(-c2ccc(C(=O)NCCCNC(=O)c3cnccn3)o2)cc1Cl,0,0,?,0,0,0
CCCCn1c(N)c(N(CC(C)C)C(=O)c2ccc(OCc3c(C)noc3C)cc2)c(=O)[nH]c1=O,-,-,?,0,-,-
CCn1ccnc1CNC(=O)c1ccc2oc(CCCc3ccccc3)nc2c1,19,32,?,0,0,-
Cc1nn(C)cc1CN(C)C(=O)c1nn2c(c1Cl)NC(c1cccs1)CC2C(F)(F)F (configuration not stated),0,0,?,0,0,0
CCCOc1ccc(Br)cc1-c1cc(-c2ccc(Cl)cc2)[nH]c1-c1ccncc1,-,-,-,-,-,0
SMILES,CHX counter,Shiga inhibitor,Pf growth 48h,Pf growth 96h,NS1 inh,FBPA Giardia inh
CCn1cc(Cl)c(C(=O)Nc2ccc(OC)c(OC)c2)n1,21,55,0,0,-,0
Cc1cc(-c2csc(N)n2)c(C)n1C,0,0,-,10µM,0,?
O=C(N/N=C/c1ccccc1)c1ccco1,35.8,99.7,0,0,0,0
CCCCN(C(=O)c1ccc([N+](=O)[O-])o1)c1c(N)n(CCCC)c(=O)[nH]c1=O,-,-,0,?,-,-
O=C(C1=C[C@@H](c2ccc(Br)cc2)C[C@@H](OCc2ccc(CO)cc2)O1)N1CCN(Cc2ccc3c(c2)OCO3)CC1,0,0,?,15µM,0,0
CC(=O)c1ccc(NC(=O)CN2C(=O)NC(C)(C3CCCCC3)C2=O)cc1 (configuration not stated),-,-,0,0,-,-
COC(=O)c1cn(C)c2ccc(S(=O)(=O)N3CCCC3)cc2c1=O,0,0,0,3.7µM,0,0
O=C(O)/C=C/c1cn(Cc2ccccc2Cl)nc1-c1ccccc1,0,0,0,0,0,0
O=C(NC(=S)Nc1ccc([N+](=O)[O-])cc1O)C1CCCCC1,0,0,?,0,?,-
O=C(/C=C/c1ccc(Cl)cc1Cl)NC(=S)Nc1ccccn1,38.0,85.7,0,0,0,0
Cc1csc(=O)n1CC(=O)OCC(=O)c1c(N)n(CC(C)C)c(=O)n(C)c1=O,-,-,0,0,-,-
CCN(CC)S(=O)(=O)c1cc(NC(=O)c2cccc(N3C(=O)CCC3=O)c2)ccc1Cl,-,-,?,0,-,-
